Source: PubChem BioAssay AID624405 (Broad Institute, 2012)
Out of some 1,900 compounds screened, about 250 (13%) were called active. Not shown: some 4% with an inconclusive outcome.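 The calls were made as follows: active = fitted curve reaches 40% rescue activity at or below the top valid dose, in every test run; inconclusive = test runs disagree, some active and some inactive; inactive = every run misses the threshold or moves the wrong way.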 The list is a sample of the results. Results with a measured potency or affinity are listed apart.

assay: rescue of simvastatin-induced ATP loss – cell-based, C2C12 myotubes, ATP luminescence, cherry pick, dose response (AID 624405); conditions: 48 h, scaled: DMSO wells 0, geranylgeraniol wells 100; series mostly up to 19.5 µM;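 also: myotubes are challenged with simvastatin at 10 µM to lower ATP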

Structure (SMILES)	outcome
O=C(Nc1ccc2nn(-c3ccccc3)nc2c1)c1cccnc1	inactive
O=C(CSCc1ccc(Cl)cc1)N/N=C/c1ccccc1	inactive
C[C@@H]1CN([C@@H](C)CO)C(=O)Cc2cc(NC(=O)Nc3cccc4ccccc34)ccc2O[C@H]1CN(C)Cc1ccc(Oc2ccccc2)cc1	inactive
O=C(Nc1ccccc1Cl)NC1(C(=O)N2CCCCC2)CCCCC1	inactive
Cc1ccc(-c2cc(N)n(-c3ccc(C)cc3)n2)cc1	inactive
C=CCn1c(=O)/c(=C\c2ccsc2)s/c1=C(/C#N)C(=O)NCCN1CCOCC1	inactive
C[C@@H]1CN([C@H](C)CO)C(=O)c2cc(NS(=O)(=O)c3ccc(Cl)cc3)ccc2O[C@H]1CN(C)C(=O)Nc1cccc2ccccc12	inactive
C[C@H]1CN([C@@H](C)CO)C(=O)c2cc(NS(=O)(=O)c3ccc(Cl)cc3)ccc2O[C@H]1CN(C)Cc1ccc(Oc2ccccc2)cc1	inactive
C[C@H]1CN([C@@H](C)CO)C(=O)c2cc(NC(=O)Nc3ccc(C(F)(F)F)cc3)ccc2O[C@@H]1CN(C)Cc1ccc(C(=O)Nc2ccccc2N)cc1	inactive
Cc1ccc(S(=O)(=O)Nc2ccc3c(c2)C(=O)N([C@@H](C)CO)C[C@H](C)[C@H](CN(C)Cc2ccc(C(F)(F)F)cc2)O3)cc1	inactive
C[C@@H]1CCCCO[C@H](CN(C)C(=O)Nc2cccc3ccccc23)[C@H](C)CN([C@H](C)CO)C(=O)c2cc(NS(=O)(=O)c3ccc(Cl)cc3)ccc2O1	inactive
Cc1ccc(S(=O)(=O)Nc2ccc3c(c2)C(=O)N([C@@H](C)CO)C[C@H](C)[C@H](CN(C)Cc2ccc(C(=O)Nc4ccccc4N)cc2)O3)cc1	inactive
C[C@@H]1CCCCO[C@@H](CN(C)Cc2ccc(C(F)(F)F)cc2)[C@H](C)CN([C@@H](C)CO)C(=O)c2cc(NC(=O)c3ccncc3)ccc2O1	inactive
C[C@H]1CCCCO[C@@H](CN(C)C(=O)Nc2ccc3c(c2)OCO3)[C@@H](C)CN([C@@H](C)CO)C(=O)c2cc(NS(=O)(=O)c3cccs3)ccc2O1	inactive
COc1ccc(S(=O)(=O)Nc2ccc3c(c2)C(=O)N([C@@H](C)CO)C[C@H](C)[C@@H](CN(C)S(=O)(=O)c2cccs2)OCCCC[C@@H](C)O3)cc1	inactive
CCOc1ccc(C2SCC(=O)N2c2c(C)n(C)n(-c3ccccc3)c2=O)cc1 (stereo not given)	inactive
COc1ccccc1Oc1ccc2c(c1)C(=O)N(c1ccc(O)cc1)C2=O	inactive
C[C@@H]1CN([C@H](C)CO)C(=O)c2cc(C#CC3CCCCC3)cnc2O[C@@H]1CN(C)C(=O)C1CCCCC1	inactive
COc1ccc(Br)cc1C1SCCN1S(C)(=O)=O (stereo not given)	inactive
CCC12CC3CC(C1)CC(C(=O)NNC(N)=O)(C3)C2	inactive
COCCNC(=O)C(c1ccc(C)o1)N(Cc1ccc(OC)cc1)C(=O)Cn1nnc2ccccc21 (stereo not given)	inactive
C=CCOc1ccc(/C(CC)=N/O)cc1OC	inactive
CS(=O)(=O)N(CC(=O)NCc1ccco1)c1ccc(OCc2ccccc2)cc1	inactive
COc1cccc(NC(=O)N(C)C[C@H]2Oc3ncc(C#Cc4ccc(F)cc4)cc3C(=O)N([C@@H](C)CO)C[C@@H]2C)c1	inactive
CC(C)NC(=O)N1[C@H](CO)[C@@H](c2ccc(-c3ccc(F)cc3)cc2)[C@@H]1C#N	inactive
COc1ccc(-c2ccc([C@H]3[C@@H](C#N)N(C(=O)NC4CCCCC4)[C@@H]3CO)cc2)cc1	inactive
COc1ccc(CC(=O)NC(CC(=O)O)c2cccc([N+](=O)[O-])c2)cc1 (stereo not given)	inactive

Structure (SMILES)	outcome
N#C[C@H]1[C@H](c2ccc(-c3ccc(F)cc3)cc2)[C@@H](CO)N1C(=O)Cc1ccccc1	inactive
CC(C)NC(=O)N1[C@H](C#N)[C@@H](c2ccc(-c3ccc(F)cc3)cc2)[C@@H]1CO	inactive
CC(C)NC(=O)N1[C@@H](C#N)[C@H](c2ccc(-c3ccc(F)cc3)cc2)[C@@H]1CO	inactive
N#Cc1ccc(Oc2ccc(/C=N/O)cn2)cc1	inactive
COc1ccc(N2CCN(C(=O)COc3ccc4c(C)cc(=O)oc4c3C)CC2)cc1	inactive
C[C@H]1CN([C@@H](C)CO)C(=O)c2cc(NS(=O)(=O)c3ccc(Cl)cc3)ccc2O[C@H]1CN(C)S(=O)(=O)c1cccs1	inactive
C[C@@H]1CN([C@@H](C)CO)C(=O)c2cc(NC(=O)Nc3ccc(F)cc3)ccc2O[C@@H](C)CCCCO[C@@H]1CN(C)S(=O)(=O)c1cccs1	inactive
COCCCn1cnc2c(c1=O)c1nc3ccccc3nc1n2-c1ccccc1	inactive
C[C@@H]1CN([C@@H](C)CO)C(=O)Cc2cc(NC(=O)Cn3cnnn3)ccc2O[C@H]1CN(C)Cc1ccc(Oc2ccccc2)cc1	inactive
COc1ccc(N2Nc3n[nH]c(N)c3N2)cc1	inactive
C[C@@H]1CCCCO[C@H](CN(C)Cc2ccc(C(F)(F)F)cc2)[C@H](C)CN([C@@H](C)CO)C(=O)c2cc(NC(=O)c3ccncc3)ccc2O1	inactive
O=C(NC1CCN(C(=O)NCc2ccccc2)CC1)c1ccco1	inactive
COc1ccc(-c2cnc3c(c2)C(=O)N([C@H](C)CO)C[C@H](C)[C@H](CN(C)S(=O)(=O)c2ccc(C)cc2)O3)cc1	inactive
Cc1noc(C)c1NC(=O)Nc1ccc2c(c1)CC(=O)N([C@H](C)CO)C[C@@H](C)[C@@H](CN(C)Cc1ccc(Cl)c(Cl)c1)O2	inactive
O=CN1CCC(=O)N(Cc2ccccc2)c2ccccc21	inactive
Cc1cccc(NC(=O)c2ccc(OC3CSC3)cc2)c1	inactive
COc1cc(NC(=O)c2ccccc2)c(OC)cc1Cl	inactive
COc1ccc(C2NC(C(=O)O)Cc3c2[nH]c2ccccc32)cc1OC (stereo not given)	inactive
O=C1C[C@@H]2c3c(cccc3CN1Cc1ccc(Cl)cc1)C[C@@H](O)[C@H]2O	inactive
O=C1C[C@@H]2c3c(cccc3CN1Cc1ccc(Br)cc1)C[C@@H](O)[C@H]2O	inactive
COc1ccc(CN2[C@H](CO)[C@H]3c4ccccc4N(C(=O)c4ccccc4)C[C@H]32)cc1	inactive
O=C(CSc1nc2ccccc2[nH]1)Nc1ccc2c(c1)OCCO2	inactive
CCOc1ccc(NC(=O)CN(Cc2ccccc2)S(C)(=O)=O)cc1	inactive
CCOC(=O)Cc1nnc(NC(=O)COc2ccc(OC)cc2)s1	inactive
Cc1cccc(Nc2nc(CC(=O)O)cs2)c1	inactive
C[C@@H]1CN([C@H](C)CO)C(=O)c2cc(C3=CCCCC3)cnc2O[C@@H]1CN(C)C(=O)c1ccccn1	inactive
C[C@H]1CN([C@@H](C)CO)C(=O)c2cc(NC(=O)Cc3cn(C)c4ccccc34)ccc2O[C@@H]1CN(C)S(=O)(=O)c1cccs1	inactive

Structure (SMILES)	outcome
Cc1cc(C)nc(N2CCCC(C(=O)NCc3cccs3)C2)n1 (stereo not given)	inactive
S=C(NCc1ccc(Cl)cc1)Nc1ccccc1	inactive
COc1ccc(S(=O)(=O)Nc2ccc3c(c2)CC(=O)N([C@H](C)CO)C[C@H](C)[C@@H](CN(C)Cc2ccc(C(F)(F)F)cc2)O3)cc1	inactive
Cn1c(-c2sc3cc(C(F)(F)F)cnc3c2-c2cccnc2)n[nH]c1=S	inactive
CC1(C)CC(C(=O)Nc2nccs2)CCO1 (stereo not given)	inactive
C[C@@H]1CN([C@@H](C)CO)C(=O)c2cc(NS(=O)(=O)c3cccs3)ccc2O[C@H]1CN(C)S(=O)(=O)c1ccc(Cl)cc1	inactive
COc1ccc(OC)c(S(=O)(=O)Nc2ccccc2C)c1	inactive
CCCOn1nnnc1-c1ccccc1	inactive
C[C@@H]1CCCCO[C@H](CN(C)C(=O)Nc2cccc3ccccc23)[C@H](C)CN([C@@H](C)CO)C(=O)c2cc(NS(=O)(=O)c3ccc(Cl)cc3)ccc2O1	inactive
CC1CCN(c2ncnc3c2cnn3Cc2ccc(Cl)cc2)CC1	inactive
C[C@H]1CN([C@@H](C)CO)C(=O)c2cc(C3=CCCCC3)cnc2O[C@@H]1CN(C)Cc1ccccc1F	inactive
COc1ccccc1OCCNC1CCCC1	inactive
C[C@@H]1CN([C@H](C)CO)C(=O)Cc2cc(NS(=O)(=O)c3cn(C)cn3)ccc2O[C@@H]1CN(C)Cc1ccc(-c2ccccc2)cc1	inactive
CCOC(=O)c1nn(-c2cccc(Cl)c2)c(C)c1C(C)=O	inactive
O=C(Cn1cnc2c(cnn2-c2ccccc2)c1=O)c1ccc(Cl)cc1	inactive
COc1ccc(NC(=O)Nc2cccc3c2O[C@@H](CN(C)C(=O)Nc2cccc4ccccc24)[C@@H](C)CN([C@H](C)CO)C3=O)cc1	inactive
C[C@@H]1CN([C@@H](C)CO)C(=O)c2cc(N(C)C)ccc2O[C@H]1CN(C)Cc1ccc(-c2ccccc2)cc1	inactive
Oc1ccccc1/C=N/c1c(-c2ccco2)nc2ccccn12	inactive
CC(c1nc2ccccc2c(=O)[nH]1)N1CCN(C)CC1 (stereo not given)	inactive
C[C@H]1CN([C@@H](C)CO)C(=O)c2cc(NS(=O)(=O)c3cccs3)ccc2O[C@H]1CN(C)Cc1ccc(Cl)c(Cl)c1	inactive
O=C(NCc1ccco1)C1CCCN(S(=O)(=O)c2ccccc2)C1 (stereo not given)	inactive
O=C(Nc1ccc(S(=O)(=O)N2CCCCC2)cc1)c1ccco1	inactive
C[C@@H]1CN([C@H](C)CO)C(=O)c2cc(NC(=O)Cc3cn(C)c4ccccc34)ccc2O[C@H]1CN(C)Cc1ccc(-c2ccccc2)cc1	inactive
C[C@H]1CN([C@@H](C)CO)C(=O)c2cc(NC(=O)Cc3cn(C)c4ccccc34)ccc2O[C@@H]1CN(C)Cc1ccc(C(F)(F)F)cc1	inactive
C[C@H](CO)N1C[C@H](C)[C@H](CN(C)Cc2ccc(C(=O)Nc3ccccc3N)cc2)Oc2ccc(NC(=O)Cn3cnnn3)cc2C1=O	inactive
CC(=O)N(C)c1ccc(OCC(O)COc2ccc(N(C)C(C)=O)cc2)cc1	inactive
